Source: the supplement of paper PMC10849652
The full data set covers some 8,800 targets. This sample favours those with a hit. About 0.5% of all pairs of compound and target were hits.

What was measured:
Experiment in all cases: log2 fold change, soluble protein after heating vs DMSO (PISA); higher = thermal stabilisation; K562 lysate, 10 uM; active = over 0.2 and 3.5 SD of the protein, either way, in both replicates (recomputed)
alvocidib = compound: CN1CC[C@H](c2c(O)cc(O)c3c(=O)cc(-c4ccccc4Cl)oc23)[C@H](O)C1 [alvocidib]
In short: (§1)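 The values are log-two fold changes in thermal stability compared with solvent controls and come from duplicates. They were obtained by TMTpro 16plex LC-MS/MS, with channel sums equalised, on the supernatant after 21,000xg for 90 min. That supernatant came from crude K562 extract at 1 mg/mL protein treated with 10 μM compound for 30 min, heated for 3 min across 48°C-58°C, pooled and brought to 0.5% NP-40 at 4°C.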

Tubastatin A = compound: CN1CCc2c(c3ccccc3n2Cc2ccc(C(=O)NO)cc2)C1 [Tubastatin A]
In short: as §1

[1] = compound: CNC(=O)C1=CC=CC=C1NC2=NC(=NC=C2Cl)NC3=C(C=C(C=C3)N4CCOCC4)OC
In short: as §1

defactinib = compound: CNC(=O)c1ccc(Nc2ncc(C(F)(F)F)c(NCc3nccnc3N(C)S(C)(=O)=O)n2)cc1 [defactinib]
In short: as §1

[2] = compound: CNc1nc(-c2ccc3c(N)n[nH]c3c2)cc(N2C[C@@H](C(=O)NC3CCCCC3)CC[C@H]2C)n1
In short: as §1

encorafenib = compound: COC(=O)N[C@@H](C)CNc1nccc(-c2cn(C(C)C)nc2-c2cc(Cl)cc(NS(C)(=O)=O)c2F)n1 [encorafenib]
In short: as §1

[3] = compound: COC(=O)[C@H](CCSC)NC(=O)C1=C(C=C(C=C1)NC[C@H](CS)N)C2=CC=CC=C2
In short: as §1

alisertib = compound: COc1cc(Nc2ncc3c(n2)-c2ccc(Cl)cc2C(c2c(F)cccc2OC)=NC3)ccc1C(=O)O [alisertib]
In short: as §1

[4] = compound: COc1cc2nc(-c3cc(F)ccc3O)nc(N[C@@H]3CNC[C@H]3C(C)(C)O)c2cc1OC
In short: as §1

gefitinib = compound: COc1cc2ncnc(Nc3ccc(F)c(Cl)c3)c2cc1OCCCN1CCOCC1 [gefitinib]
In short: as §1

lapatinib = compound: CS(=O)(=O)CCNCc1ccc(-c2ccc3ncnc(Nc4ccc(OCc5cccc(F)c5)c(Cl)c4)c3c2)o1 [lapatinib]
In short: as §1

pictilisib = compound: CS(=O)(=O)N1CCN(Cc2cc3nc(-c4cccc5[nH]ncc45)nc(N4CCOCC4)c3s2)CC1 [pictilisib]
In short: as §1

crizotinib = compound: C[C@@H](Oc1cc(-c2cnn(C3CCNCC3)c2)cnc1N)c1c(Cl)ccc(F)c1Cl [crizotinib]
In short: as §1

[5] = compound: C[C@H](C1=CC=C(C=C1)C(=O)NC2=C3C=CNC3=NC=C2)N
In short: as §1

duvelisib = compound: C[C@H](Nc1ncnc2nc[nH]c12)c1cc2cccc(Cl)c2c(=O)n1-c1ccccc1 [duvelisib]
In short: as §1

gandotinib = compound: Cc1cc(Nc2cc(CN3CCOCC3)c3nc(C)c(Cc4ccc(Cl)cc4F)n3n2)n[nH]1 [gandotinib]
In short: as §1

tozasertib = compound: Cc1cc(Nc2cc(N3CCN(C)CC3)nc(Sc3ccc(NC(=O)C4CC4)cc3)n2)n[nH]1 [tozasertib]
In short: as §1

doramapimod = compound: Cc1ccc(-n2nc(C(C)(C)C)cc2NC(=O)Nc2ccc(OCCN3CCOCC3)c3ccccc23)cc1 [doramapimod]
In short: as §1

bafetinib = compound: Cc1ccc(NC(=O)c2ccc(CN3CC[C@H](N(C)C)C3)c(C(F)(F)F)c2)cc1Nc1nccc(-c2cncnc2)n1 [bafetinib]
In short: as §1

[6] = compound: Cc1cccc(CC(=O)N2CCc3c2ccc(-c2cn(C)c4ncnc(N)c24)c3F)n1
In short: as §1

Measured: log2 fold change

PTPN23 (UniProt Q9H3S7)
Sequence of UniProt Q9H3S7 (Q9H3S7 whole entry, looked up): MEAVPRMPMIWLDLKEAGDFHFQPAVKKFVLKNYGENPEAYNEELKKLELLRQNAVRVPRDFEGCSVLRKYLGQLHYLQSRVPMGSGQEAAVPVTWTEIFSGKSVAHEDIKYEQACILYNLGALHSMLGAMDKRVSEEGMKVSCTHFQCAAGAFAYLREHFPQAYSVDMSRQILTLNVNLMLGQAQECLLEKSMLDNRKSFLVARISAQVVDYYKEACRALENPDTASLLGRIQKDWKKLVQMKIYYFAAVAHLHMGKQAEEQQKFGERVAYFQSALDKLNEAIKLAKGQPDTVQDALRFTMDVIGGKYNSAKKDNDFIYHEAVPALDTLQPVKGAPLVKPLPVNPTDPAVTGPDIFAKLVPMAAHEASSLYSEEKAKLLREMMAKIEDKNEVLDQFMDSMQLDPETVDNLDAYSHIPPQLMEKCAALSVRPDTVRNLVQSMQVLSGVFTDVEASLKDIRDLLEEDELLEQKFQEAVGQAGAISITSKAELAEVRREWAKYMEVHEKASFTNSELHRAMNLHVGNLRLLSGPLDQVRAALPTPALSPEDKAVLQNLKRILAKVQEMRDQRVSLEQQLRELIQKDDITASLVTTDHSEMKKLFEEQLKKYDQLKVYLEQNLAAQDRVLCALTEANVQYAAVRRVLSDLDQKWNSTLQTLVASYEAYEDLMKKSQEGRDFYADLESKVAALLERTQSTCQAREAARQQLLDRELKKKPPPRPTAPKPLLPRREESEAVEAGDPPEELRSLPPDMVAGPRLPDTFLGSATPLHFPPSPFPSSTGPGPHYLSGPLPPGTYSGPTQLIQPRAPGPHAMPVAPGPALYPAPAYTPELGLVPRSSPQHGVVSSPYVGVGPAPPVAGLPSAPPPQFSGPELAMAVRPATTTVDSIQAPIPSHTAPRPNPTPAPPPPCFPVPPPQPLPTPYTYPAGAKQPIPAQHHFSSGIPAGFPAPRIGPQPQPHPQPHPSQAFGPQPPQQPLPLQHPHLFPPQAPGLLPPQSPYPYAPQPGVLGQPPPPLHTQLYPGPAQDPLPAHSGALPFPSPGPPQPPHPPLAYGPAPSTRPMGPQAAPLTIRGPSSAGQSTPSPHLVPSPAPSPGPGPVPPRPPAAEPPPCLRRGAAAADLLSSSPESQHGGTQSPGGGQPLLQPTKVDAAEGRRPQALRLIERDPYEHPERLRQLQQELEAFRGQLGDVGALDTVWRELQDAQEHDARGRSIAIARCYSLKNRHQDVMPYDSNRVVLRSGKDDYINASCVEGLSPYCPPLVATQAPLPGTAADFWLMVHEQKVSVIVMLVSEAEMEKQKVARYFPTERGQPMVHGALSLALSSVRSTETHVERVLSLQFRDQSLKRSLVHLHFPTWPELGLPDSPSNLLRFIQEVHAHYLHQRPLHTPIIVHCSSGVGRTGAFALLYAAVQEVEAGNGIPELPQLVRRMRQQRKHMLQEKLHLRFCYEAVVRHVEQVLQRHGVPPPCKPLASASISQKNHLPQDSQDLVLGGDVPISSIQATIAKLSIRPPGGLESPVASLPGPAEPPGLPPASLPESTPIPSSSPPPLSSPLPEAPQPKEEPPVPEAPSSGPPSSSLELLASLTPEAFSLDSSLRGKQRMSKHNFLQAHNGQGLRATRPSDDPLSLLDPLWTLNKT
inactive: alvocidib -0.004 | Tubastatin A -0.035 | [1] -0.03 | defactinib -0.018 | [2] 0.016 | encorafenib 0.031 | [3] -0.018 | alisertib 0.012 | [4] -0.017 | gefitinib 0.005 | lapatinib 0.003 | pictilisib -0.028 | crizotinib -0.014 | [5] 0.005 | duvelisib -0.023 | gandotinib -0.031 | tozasertib 0.013 | doramapimod 0.016 | bafetinib -0.032 | [6] 0.023

PCBP2 isoform 3 (UniProt Q15366)
Sequence of UniProt Q15366 (Q15366 whole entry, looked up): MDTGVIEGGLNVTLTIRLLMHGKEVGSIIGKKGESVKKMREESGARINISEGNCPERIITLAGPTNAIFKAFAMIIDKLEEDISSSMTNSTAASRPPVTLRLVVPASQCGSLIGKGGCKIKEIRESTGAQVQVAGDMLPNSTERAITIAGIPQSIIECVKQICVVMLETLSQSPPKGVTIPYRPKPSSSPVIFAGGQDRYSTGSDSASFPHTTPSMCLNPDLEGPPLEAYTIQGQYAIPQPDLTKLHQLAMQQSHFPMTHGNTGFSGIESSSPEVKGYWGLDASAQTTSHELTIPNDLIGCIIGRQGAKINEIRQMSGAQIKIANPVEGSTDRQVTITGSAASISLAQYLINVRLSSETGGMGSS
inactive: alvocidib 0.038 | Tubastatin A -0.074 | [1] 0.017 | defactinib 0.006 | [2] -0.075 | encorafenib 0.049 | [3] -0.048 | alisertib -0.001 | [4] -0.006 | gefitinib -0.009 | lapatinib -0.013 | pictilisib -0.008 | crizotinib 0.079 | [5] -0.005 | duvelisib -0.015 | gandotinib -0.023 | tozasertib 0.014 | doramapimod 0.012 | bafetinib 0.002 | [6] -0.042

PPP2R3C (UniProt Q969Q6)
Sequence of UniProt Q969Q6 (Q969Q6 whole entry, looked up): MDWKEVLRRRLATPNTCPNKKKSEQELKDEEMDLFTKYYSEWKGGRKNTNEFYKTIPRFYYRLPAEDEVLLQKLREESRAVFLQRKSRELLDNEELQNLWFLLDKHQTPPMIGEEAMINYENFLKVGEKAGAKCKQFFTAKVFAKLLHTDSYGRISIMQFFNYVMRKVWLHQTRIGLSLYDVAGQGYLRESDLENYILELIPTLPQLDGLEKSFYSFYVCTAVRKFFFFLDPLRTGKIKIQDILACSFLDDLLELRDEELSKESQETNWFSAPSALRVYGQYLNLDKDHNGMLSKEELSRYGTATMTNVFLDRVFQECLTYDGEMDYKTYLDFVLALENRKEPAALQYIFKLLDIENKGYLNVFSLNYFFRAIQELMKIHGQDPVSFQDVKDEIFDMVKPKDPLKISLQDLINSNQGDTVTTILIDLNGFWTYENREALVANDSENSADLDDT
inactive: alvocidib -0.018 | Tubastatin A -0.145 | [1] -0.046 | defactinib 0.072 | [2] 0.081 | encorafenib 0.105 | [3] 0.013 | alisertib 0.069 | [4] -0.23 | gefitinib 0.105 | lapatinib 0.048 | pictilisib -0.029 | [5] -0.1 | duvelisib 0.028 | gandotinib -0.097 | tozasertib 0.036 | bafetinib 0.022 | [6] 0.023

PMS1 (UniProt P54277)
inactive: alvocidib -0.038 | Tubastatin A -0.046 | [1] -0.008 | defactinib 0 | [2] -0.039 | encorafenib 0.046 | [3] 0.022 | alisertib -0.01 | gefitinib 0.049 | pictilisib -0.028 | crizotinib -0.004 | [5] 0.018 | duvelisib 0.018 | gandotinib -0.063 | tozasertib -0.053 | doramapimod -0.03 | bafetinib -0.064 | [6] -0.013

PTS (UniProt Q03393)
Sequence of UniProt Q03393 (Q03393 whole entry, looked up): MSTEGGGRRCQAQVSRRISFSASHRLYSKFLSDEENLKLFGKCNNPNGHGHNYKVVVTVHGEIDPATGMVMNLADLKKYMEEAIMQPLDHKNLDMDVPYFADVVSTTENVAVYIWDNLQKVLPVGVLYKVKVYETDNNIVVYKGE
inactive: alvocidib -0.055 | Tubastatin A -0.007 | [1] 0.043 | defactinib -0.059 | [2] 0.015 | encorafenib 0.1 | [3] -0.022 | alisertib -0.009 | [4] 0.016 | gefitinib 0.121 | lapatinib -0.018 | pictilisib 0.008 | crizotinib 0.051 | [5] -0.024 | duvelisib 0.051 | gandotinib -0.039 | tozasertib 0.031 | doramapimod -0.069 | bafetinib 0 | [6] 0.05

PRKAB2 (UniProt O43741)
Sequence of UniProt O43741 (O43741 whole entry, looked up): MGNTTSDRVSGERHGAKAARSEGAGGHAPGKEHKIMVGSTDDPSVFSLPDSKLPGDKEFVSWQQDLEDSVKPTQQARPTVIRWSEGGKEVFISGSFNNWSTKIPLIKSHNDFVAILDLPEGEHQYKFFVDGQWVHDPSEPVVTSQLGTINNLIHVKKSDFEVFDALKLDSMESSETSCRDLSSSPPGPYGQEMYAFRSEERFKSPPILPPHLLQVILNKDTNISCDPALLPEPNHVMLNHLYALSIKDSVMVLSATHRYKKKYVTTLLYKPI
active: [5] -0.698
inactive: alvocidib -0.122 | Tubastatin A -0.016 | [1] 0.286 | defactinib 0.057 | [2] 0.062 | encorafenib -0.04 | [3] -0.09 | alisertib -0.062 | [4] 0.058 | gefitinib -0.126 | lapatinib -0.029 | pictilisib 0.09 | crizotinib -0.013 | duvelisib 0.019 | gandotinib 0.25 | tozasertib 0.111 | doramapimod 0.039 | bafetinib 0.052 | [6] 0.142

PICALM (UniProt H0YEH1)
inactive: alvocidib -0.206 | Tubastatin A 0.126 | [1] 0.098 | defactinib 0.006 | [2] 0 | encorafenib -0.038 | [3] 0.098 | alisertib 0.049 | [4] -0.042 | gefitinib -0.036 | lapatinib 0.046 | pictilisib 0.016 | crizotinib -0.086 | duvelisib -0.075 | gandotinib 0.238 | tozasertib 0.152 | doramapimod 0.274 | bafetinib 0.018
active: [5] -0.47 | [6] 0.335

PPIL3 (UniProt Q9H2H8)
Sequence of UniProt Q9H2H8 (Q9H2H8 whole entry, looked up): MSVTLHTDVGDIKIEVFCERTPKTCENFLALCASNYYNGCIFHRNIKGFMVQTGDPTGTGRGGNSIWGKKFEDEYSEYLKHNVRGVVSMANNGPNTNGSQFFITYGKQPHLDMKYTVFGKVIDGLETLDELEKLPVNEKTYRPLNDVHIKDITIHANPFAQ
inactive: alvocidib -0.105 | Tubastatin A -0.044 | [1] 0 | defactinib -0.115 | [2] 0.012 | encorafenib 0.011 | [3] 0.008 | alisertib -0.033 | [4] 0.018 | gefitinib -0.02 | lapatinib 0.05 | pictilisib -0.062 | crizotinib 0.079 | [5] -0.115 | duvelisib -0.009 | gandotinib 0.084 | tozasertib -0.019 | doramapimod 0 | bafetinib -0.037 | [6] 0.08

PUM1 isoform 3 (UniProt Q14671)
active: doramapimod -0.315
inactive: alvocidib 0.02 | Tubastatin A -0.033 | [1] -0.017 | defactinib 0.017 | [2] -0.023 | encorafenib 0.008 | [3] 0 | alisertib 0.031 | [4] 0.017 | gefitinib -0.014 | lapatinib 0.004 | pictilisib -0.036 | crizotinib 0.067 | [5] 0.021 | duvelisib -0.003 | gandotinib -0.151 | tozasertib 0.01 | bafetinib -0.067 | [6] -0.026

PGGT1B (UniProt P53609)
Sequence of UniProt P53609 (P53609 whole entry, looked up): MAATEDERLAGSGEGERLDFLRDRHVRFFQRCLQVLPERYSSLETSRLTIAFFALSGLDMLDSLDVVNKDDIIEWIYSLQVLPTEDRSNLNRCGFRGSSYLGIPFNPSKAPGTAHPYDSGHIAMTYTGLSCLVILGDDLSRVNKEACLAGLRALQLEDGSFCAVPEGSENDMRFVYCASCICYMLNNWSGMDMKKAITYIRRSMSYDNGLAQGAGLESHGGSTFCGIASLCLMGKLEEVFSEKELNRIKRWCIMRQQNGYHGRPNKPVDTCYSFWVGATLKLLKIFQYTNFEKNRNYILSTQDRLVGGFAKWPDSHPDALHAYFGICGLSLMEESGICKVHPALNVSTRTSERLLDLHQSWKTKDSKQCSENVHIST
inactive: alvocidib 0.032 | Tubastatin A 0.036 | [1] -0.068 | defactinib 0.022 | [2] -0.117 | encorafenib -0.039 | alisertib -0.011 | [4] -0.032 | gefitinib -0.021 | lapatinib 0.013 | pictilisib -0.012 | crizotinib 0.01 | [5] 0.013 | duvelisib -0.019 | gandotinib -0.158 | tozasertib 0.083 | doramapimod 0.047 | bafetinib 0.076 | [6] -0.074
active: [3] 0.454

PCLAF (UniProt Q15004)
Sequence of UniProt Q15004 (Q15004 whole entry, looked up): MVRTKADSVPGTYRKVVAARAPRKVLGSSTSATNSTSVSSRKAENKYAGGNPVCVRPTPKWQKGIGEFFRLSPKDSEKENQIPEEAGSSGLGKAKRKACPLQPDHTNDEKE
inactive: alvocidib -0.005 | Tubastatin A 0.041 | [1] 0.017 | defactinib 0.014 | [2] 0.056 | encorafenib 0.005 | [3] -0.077 | alisertib -0.097 | gefitinib 0.001 | pictilisib 0.015 | crizotinib 0.024 | [5] -0.079 | duvelisib 0.037 | gandotinib 0.108 | tozasertib -0.029 | doramapimod 0.009 | bafetinib -0.01 | [6] 0.05

PDIA4 (UniProt P13667)
inactive: alvocidib 0.025 | Tubastatin A 0.05 | [1] -0.008 | defactinib -0.042 | [2] -0.012 | encorafenib -0.011 | [3] -0.027 | alisertib -0.007 | [4] -0.001 | gefitinib -0.011 | lapatinib -0.018 | pictilisib 0.006 | crizotinib 0.09 | [5] 0.029 | duvelisib -0.011 | gandotinib -0.026 | tozasertib 0 | doramapimod -0.057 | bafetinib 0.014 | [6] -0.045

PMS2 (UniProt P54278)
Sequence of UniProt P54278 (P54278 whole entry, looked up): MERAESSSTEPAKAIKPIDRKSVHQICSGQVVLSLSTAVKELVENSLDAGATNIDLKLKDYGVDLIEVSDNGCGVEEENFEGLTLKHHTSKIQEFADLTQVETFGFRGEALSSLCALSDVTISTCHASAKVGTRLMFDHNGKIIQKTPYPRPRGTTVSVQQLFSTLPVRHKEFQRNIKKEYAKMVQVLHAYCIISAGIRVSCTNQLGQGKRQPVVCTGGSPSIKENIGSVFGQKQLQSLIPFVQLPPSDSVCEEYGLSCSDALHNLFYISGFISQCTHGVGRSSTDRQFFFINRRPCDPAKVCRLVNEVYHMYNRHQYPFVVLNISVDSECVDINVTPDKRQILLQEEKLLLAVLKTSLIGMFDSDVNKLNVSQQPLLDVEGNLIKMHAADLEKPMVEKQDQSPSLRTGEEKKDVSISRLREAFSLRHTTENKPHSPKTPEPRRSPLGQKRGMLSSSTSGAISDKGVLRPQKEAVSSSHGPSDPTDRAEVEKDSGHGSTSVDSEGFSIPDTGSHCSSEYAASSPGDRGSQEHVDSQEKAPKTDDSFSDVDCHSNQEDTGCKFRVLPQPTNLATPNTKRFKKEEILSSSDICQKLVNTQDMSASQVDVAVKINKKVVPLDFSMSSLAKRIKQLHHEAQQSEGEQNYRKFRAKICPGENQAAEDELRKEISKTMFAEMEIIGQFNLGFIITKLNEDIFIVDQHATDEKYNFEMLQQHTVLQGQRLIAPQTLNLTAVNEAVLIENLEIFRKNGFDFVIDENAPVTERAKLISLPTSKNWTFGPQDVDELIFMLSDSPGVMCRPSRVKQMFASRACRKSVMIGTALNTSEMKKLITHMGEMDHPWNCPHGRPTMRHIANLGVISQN
inactive: alvocidib -0.001 | Tubastatin A -0.129 | [1] 0.03 | defactinib 0.021 | [2] 0.103 | encorafenib 0.038 | [3] 0.089 | alisertib 0.009 | [4] 0.02 | gefitinib 0.024 | lapatinib 0.016 | pictilisib 0.021 | crizotinib -0.038 | [5] -0.036 | duvelisib 0 | gandotinib -0.064 | tozasertib -0.014 | doramapimod -0.038 | bafetinib 0.021 | [6] 0.037

PSTPIP2 (UniProt Q9H939)
Sequence of UniProt Q9H939 (Q9H939 whole entry, looked up): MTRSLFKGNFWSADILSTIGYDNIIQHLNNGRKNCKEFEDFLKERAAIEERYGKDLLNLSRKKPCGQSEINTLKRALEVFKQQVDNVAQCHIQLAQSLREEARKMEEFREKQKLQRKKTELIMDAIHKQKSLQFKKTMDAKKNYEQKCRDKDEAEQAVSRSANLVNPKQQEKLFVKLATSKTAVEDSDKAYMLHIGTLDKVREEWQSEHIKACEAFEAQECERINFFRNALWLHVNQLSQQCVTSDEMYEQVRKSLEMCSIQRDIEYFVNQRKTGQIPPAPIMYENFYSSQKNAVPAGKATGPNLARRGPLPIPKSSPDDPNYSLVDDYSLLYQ
inactive: alvocidib -0.006 | Tubastatin A -0.04 | [1] 0.031 | defactinib -0.016 | [2] 0.026 | encorafenib 0.023 | [3] 0.002 | alisertib -0.052 | [4] -0.03 | gefitinib -0.028 | lapatinib 0.009 | pictilisib 0.019 | crizotinib -0.047 | [5] 0.062 | duvelisib -0.023 | gandotinib -0.095 | tozasertib 0.012 | doramapimod 0.002 | bafetinib -0.014 | [6] -0.027

POLR2G (UniProt P62487)
inactive: alvocidib -0.034 | Tubastatin A 0.012 | [1] 0.038 | defactinib 0.027 | [2] 0.019 | encorafenib 0.007 | [3] -0.032 | alisertib 0.016 | [4] 0.017 | gefitinib -0.01 | lapatinib -0.001 | pictilisib -0.048 | crizotinib 0.016 | [5] -0.04 | duvelisib 0.03 | gandotinib -0.002 | tozasertib -0.04 | doramapimod -0.011 | bafetinib 0.004 | [6] -0.006

PPM1H (UniProt Q9ULR3)
inactive: alvocidib -0.046 | Tubastatin A 0.071 | [1] 0.006 | defactinib -0.03 | [2] 0.078 | encorafenib -0.008 | [3] -0.028 | [4] 0.05 | lapatinib 0.013 | pictilisib 0.016 | crizotinib 0.021 | [5] -0.043 | duvelisib 0 | gandotinib 0.157 | tozasertib 0.021 | doramapimod 0.093 | bafetinib -0.079 | [6] 0.038
